Experimental findings from publication PMC11574364 are described below.

Assay in all cases: protein domain microarray probed with biotinylated miRNA; Domain array: 20 mM Tris-HCl pH 7.4, 200 mM KCl, 0.2 mM EDTA, 0.05% NP40, 2 ug/ul heparin, overnight 4 C. ORF array: PBS pH 7.0 with RNase inhibitor, 100 ng RNA; high values mean tight binding
What all share (settings): ssRNA

Experiment [1] concerns the target T1, RBM19(5-6) (Homo sapiens, UniProt Q9Y4C8).
T1 sequence: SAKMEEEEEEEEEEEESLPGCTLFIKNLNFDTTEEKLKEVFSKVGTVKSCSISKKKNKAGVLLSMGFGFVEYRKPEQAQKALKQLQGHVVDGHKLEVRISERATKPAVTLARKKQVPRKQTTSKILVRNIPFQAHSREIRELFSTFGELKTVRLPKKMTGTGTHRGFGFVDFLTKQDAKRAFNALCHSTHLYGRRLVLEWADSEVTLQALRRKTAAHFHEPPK

Experiment [2] deals with T2, SSB (Homo sapiens, UniProt P05455).
T2 sequence: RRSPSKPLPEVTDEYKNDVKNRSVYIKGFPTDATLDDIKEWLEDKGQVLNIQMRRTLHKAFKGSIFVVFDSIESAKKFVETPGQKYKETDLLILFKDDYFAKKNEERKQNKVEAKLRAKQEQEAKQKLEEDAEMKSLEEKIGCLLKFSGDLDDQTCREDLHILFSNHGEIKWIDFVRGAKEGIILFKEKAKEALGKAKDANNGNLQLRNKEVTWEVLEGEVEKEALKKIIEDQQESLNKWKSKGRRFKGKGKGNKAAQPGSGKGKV

For experiment [3], the target named is SAFB2 (Homo sapiens, UniProt Q14151).
Experiment [4] addresses T3, RBM28(3-4) (Homo sapiens, UniProt Q9NW13).
T3 sequence: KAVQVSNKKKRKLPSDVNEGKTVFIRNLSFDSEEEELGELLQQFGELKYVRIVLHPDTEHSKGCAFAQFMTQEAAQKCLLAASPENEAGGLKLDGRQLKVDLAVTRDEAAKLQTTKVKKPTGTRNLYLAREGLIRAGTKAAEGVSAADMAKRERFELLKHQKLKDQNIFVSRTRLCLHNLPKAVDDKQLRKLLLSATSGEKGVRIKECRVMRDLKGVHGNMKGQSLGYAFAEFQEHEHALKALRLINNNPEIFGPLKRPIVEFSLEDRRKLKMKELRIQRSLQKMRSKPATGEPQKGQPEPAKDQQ

Experiment [5] deals with T4, RBM42 (Homo sapiens, UniProt Q9BTD8).
T4 sequence: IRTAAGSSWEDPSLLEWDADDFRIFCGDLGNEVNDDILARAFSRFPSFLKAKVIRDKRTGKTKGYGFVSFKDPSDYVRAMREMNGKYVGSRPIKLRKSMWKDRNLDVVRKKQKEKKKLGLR

Experiment [6] has as its target T5, RBM48 (Homo sapiens, UniProt Q5RL73).
T5 sequence: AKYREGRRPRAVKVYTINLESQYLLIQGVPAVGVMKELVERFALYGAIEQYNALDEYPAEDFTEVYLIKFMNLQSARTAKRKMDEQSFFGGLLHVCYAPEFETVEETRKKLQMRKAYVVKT

Experiment [7] deals with T6, Kanadaptin (Homo sapiens, UniProt Q9BWU0).
T6 sequence: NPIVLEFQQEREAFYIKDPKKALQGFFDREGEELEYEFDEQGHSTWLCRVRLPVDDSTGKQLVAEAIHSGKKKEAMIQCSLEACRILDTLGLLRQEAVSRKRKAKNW

The target in experiment [8] is ROD1(1-2) (Homo sapiens, UniProt O95758).
The target of experiment [9] is T7, RBM9 (Homo sapiens, UniProt O43251).
T7 sequence: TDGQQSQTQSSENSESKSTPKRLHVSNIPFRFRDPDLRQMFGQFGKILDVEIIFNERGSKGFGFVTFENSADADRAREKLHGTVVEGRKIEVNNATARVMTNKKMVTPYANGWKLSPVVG

Experiment [10] concerns the target T8, NOVA1(1-2) (Homo sapiens, UniProt P51513).
T8 chain: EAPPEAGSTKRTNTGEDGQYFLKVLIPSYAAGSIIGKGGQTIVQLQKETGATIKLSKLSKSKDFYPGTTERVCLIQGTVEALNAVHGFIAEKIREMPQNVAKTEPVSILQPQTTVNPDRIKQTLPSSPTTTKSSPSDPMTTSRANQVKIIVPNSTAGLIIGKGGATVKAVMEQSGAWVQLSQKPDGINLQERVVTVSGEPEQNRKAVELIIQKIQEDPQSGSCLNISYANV

Chain of SAFB2 (Q14151 380-500): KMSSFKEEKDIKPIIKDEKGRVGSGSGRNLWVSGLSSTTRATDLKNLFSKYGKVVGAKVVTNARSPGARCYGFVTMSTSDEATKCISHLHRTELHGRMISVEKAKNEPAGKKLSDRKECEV
Chain of ROD1(1-2) (O95758 40-280): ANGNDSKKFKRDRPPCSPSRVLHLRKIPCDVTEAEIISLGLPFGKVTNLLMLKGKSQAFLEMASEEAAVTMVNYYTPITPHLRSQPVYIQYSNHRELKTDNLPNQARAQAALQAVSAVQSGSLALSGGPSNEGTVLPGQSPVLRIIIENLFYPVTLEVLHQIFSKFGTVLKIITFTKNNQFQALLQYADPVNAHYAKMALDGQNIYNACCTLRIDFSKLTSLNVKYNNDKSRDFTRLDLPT

As to UGAGGUAGUAGGUUGUAUGGUU, the binding signal in experiment [1] was 231.1 ± 1.89 fluorescence intensity; in experiment [2], 770 ± 38.1 fluorescence intensity; in [3], 488.9 ± 0.622 fluorescence intensity; in experiment [4], 77 ± 4.09 fluorescence intensity; in experiment [5], 362 ± 5.61 fluorescence intensity; in experiment [6] it was 94.7 ± 35.8 fluorescence intensity. For the same sequence, the binding signal in experiment [7] amounted to 47.3 ± 6.22 fluorescence intensity; in experiment [8], 367 ± 26.4 fluorescence intensity; in experiment [9], 1940 ± 112 fluorescence intensity; in experiment [10], 90.1 ± 7.43 fluorescence intensity.
For UGAGGUAGUAGGUUGUAUAGUU, the binding signal in experiment [1] worked out at 39.6 ± 0.516 fluorescence intensity; in experiment [2] it was 76.1 ± 6.81 fluorescence intensity; in experiment [3] it was 130 ± 21.8 fluorescence intensity; in experiment [5], 57.7 ± 4.36 fluorescence intensity; in experiment [8], 49.2 ± 4.26 fluorescence intensity; in experiment [9], 693 ± 16.3 fluorescence intensity. Moreover, the binding signal in experiment [10] was determined as 27.6 ± 0.799 fluorescence intensity.
In the case of UGAGGUAGUAGGUUGUGUGGUU, the binding signal in [1] turned out to be 318.4 ± 2.5 fluorescence intensity; in [2] it was 686 ± 34.9 fluorescence intensity; in experiment [3], 826.5 ± 2.57 fluorescence intensity; in experiment [4], 135 ± 19.4 fluorescence intensity; in experiment [5], 613 ± 9.75 fluorescence intensity; in [6], 128 ± 27.9 fluorescence intensity. Besides, the binding signal was determined as 62.8 ± 3.11 fluorescence intensity in experiment [7], 562 ± 23.1 fluorescence intensity in experiment [8], 1610 ± 18 fluorescence intensity in experiment [9] and 134 ± 4.86 fluorescence intensity in experiment [10].
Consider AGAGGUAGUAGGUUGCAUAGUU, for which the binding signal in [1] turned out to be 122 ± 10.5 fluorescence intensity; in experiment [2], 587.4 ± 5.08 fluorescence intensity; in [3], 328.4 ± 1.94 fluorescence intensity; in [4] it was 54.1 ± 1.09 fluorescence intensity; in experiment [5], 231 ± 13.5 fluorescence intensity; in [6], 90.1 ± 12.4 fluorescence intensity. Further, the binding signal in experiment [7] is 33.9 ± 1.02 fluorescence intensity; in experiment [8], 339 ± 66.7 fluorescence intensity; in [9], 2720 ± 95.4 fluorescence intensity; in experiment [10] it was 318 ± 18.7 fluorescence intensity.
UAGCUUAUCAGACUGAUGUUGA: the binding signal worked out at 23.1 ± 1.03 fluorescence intensity in experiment [1]; 22.6 ± 3.15 fluorescence intensity in [2]; 54.58 ± 0.247 fluorescence intensity in experiment [3]; 21 ± 0.962 fluorescence intensity in experiment [5]; 916 ± 20.1 fluorescence intensity in experiment [9].
With CAGUGCAAUGAUGAAAGGGCAU, the binding signal was 110 ± 1.73 fluorescence intensity in [1]; 324 ± 18.3 fluorescence intensity in experiment [2]; 298 ± 17.8 fluorescence intensity in experiment [3]; 25.9 ± 2.84 fluorescence intensity in experiment [4]; 187 ± 2.13 fluorescence intensity in [5]; 51.01 ± 0.233 fluorescence intensity in experiment [6]. Besides, the binding signal in experiment [8] worked out at 116 ± 66.5 fluorescence intensity; in experiment [9], 1850 ± 25.3 fluorescence intensity; in experiment [10], 260.9 ± 1.94 fluorescence intensity.
